About 79,000 compounds went through this panel and 15% of them were active in at least one assay; those are over-represented in the sample as a whole. A number with no mark means an inactive call. The source made the active and inactive calls. Rule as the data show it: active = growth inhibition above about 70%; inactive = the rest. Where a SMILES comes first, the peptide text is derived from it. [ ]: non-standard residue; d: D form. The star is where a group is joined. Cbz = O=C(OCc1ccccc1)*; Nva = CCC[CH](N)C(=O)O

Assay [1] is described as follows: NCI Yeast Anticancer Drug Screen. Data for the rad50 strain (AID 155).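 Also: 0% = growth of vehicle-only cultures of the same strain.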 To be noted: S. cerevisiae rad50 strain growth inhibition; at 50.0 µM; active compounds read high. Summed up:
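A DNA repair-deficient yeast mutant serves as the test organism; compound-induced growth inhibition is calculated against vehicle-treated cells.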

The nature of assay [2]: NCI Yeast Anticancer Drug Screen. Data for the mec2-1 strain (AID 157). To be noted: S. cerevisiae mec2-1 strain, at 50.0 µM, active compounds read high. Summed up: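 Cells of the genetically defined mec2-1 yeast strain are incubated with test compound. Inhibition of growth is calculated against vehicle-treated controls.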
Assay [3] is described as follows: NCI Yeast Anticancer Drug Screen. Data for the sgs1 mgt1 strain (AID 161).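 Also: 0% = growth of cultures given vehicle only.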 To be noted: S. cerevisiae sgs1 mgt1 strain, at 50.0 µM, active compounds read high. Summed up:
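Inhibition of yeast growth, normalised to vehicle-treated controls, is reported for a strain bearing genetic alterations in DNA damage repair.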

Assay [4] is described as follows: NCI Yeast Anticancer Drug Screen. Data for the cln2 rad14 strain (AID 165).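 Also: 0% = growth equal to vehicle treated cultures.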 To be noted: S. cerevisiae cln2 rad14 strain, at 50.0 µM, active compounds read high. Put shortly:
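The screen exposed genetically defined yeast (cln2 rad14) to test compounds and scored growth inhibition relative to vehicle-treated controls.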

Assay [5] is described as follows: NCI Yeast Anticancer Drug Screen. Data for the bub3 strain (AID 167). To be noted: S. cerevisiae bub3 mutant strain, at 50.0 µM, active compounds read high. Put shortly:
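Inhibition values come from growth of compound-treated mutant yeast normalised to vehicle-treated controls.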

Assay [6] in a line: NCI Yeast Anticancer Drug Screen. Data for the mlh1 rad18 strain (AID 175). To be noted: S. cerevisiae mlh1 rad18 strain growth inhibition; at 50.0 µM; active compounds read high. Summed up:
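Compound-treated yeast growth, normalised to vehicle controls. Strain bears defined DNA repair mutations.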

As to `Nc1nnnn1NC(=O)NCCCl`, the growth inhibition in assay [1] was -43.7%; in assay [2], -38.7%; in assay [3] it was -35.9%; in assay [4], -18.4%; in assay [5], -27.4%; in assay [6], -26.5%.

As to `C[N+](C)(C)/N=C(/c1ccccc1)C1CCCCC1`, the growth inhibition is -20.2% in assay [1]; -2.1% in assay [2]; -4.35% in assay [3]; -43.5% in assay [4]; 0.4% in assay [5]; 7.7% in assay [6].

In the case of `C/C=C/c1ccc(OC(C)C(=O)c2ccc3c(c2)OCO3)c(OC)c1` (stereo unspecified), the growth inhibition in assay [1] was -12.4%; in assay [2], -28.9%; in assay [3], 8.8%; in assay [4], -10.5%; in assay [5], 6.7%; in assay [6], -7.05%.

With `Cc1ccc(N=C(c2ccccc2)c2ccc([N+](=O)[O-])cc2)cc1`, the growth inhibition was -16.6% in assay [1]; -7.05% in assay [2]; -21.7% in assay [3]; -26.9% in assay [4]; 21.4% in assay [5]; -11.8% in assay [6].

As for `Nc1nc(N)c(-c2ccc(Cl)c(Cl)c2)c(COc2cccc3ccccc23)n1`, the growth inhibition in assay [1] was 98.7% (active); in assay [2], 99% (active); in assay [3] it was 99.2% (active); in assay [4], 96.5% (active); in assay [5], 98.1% (active); in assay [6], 98.7% (active).

`C#CC(O)(CC)CCCC` (stereo unspecified): the growth inhibition was -8.85% in assay [1]; -13.4% in assay [2]; 10.2% in assay [3]; -18.5% in assay [4]; -10.9% in assay [5]; -4.25% in assay [6].

For `Cc1ccc(NC(=S)N(C)C)cc1`, the growth inhibition in assay [1] is 14.5%; in assay [2] it was 15.9%; in assay [3] it was -10.6%; in assay [4], -71.8%; in assay [5], 22.4%; in assay [6], -23.9%.

Turning to `COn1c2ccccc2c2c1cc1ccccc1[n+]2[O-]`, the growth inhibition in assay [1] is -7.15%; in assay [2], -5.95%; in assay [3] it was -8.9%; in assay [4] it was -52.5%; in assay [5], -9.65%; in assay [6], -13.4%.

Consider `CCO/C=N\c1c(C#N)c(CC#N)nn1C`, for which the growth inhibition in assay [1] is -3.55%; in assay [2], -12%; in assay [3] it was -8.65%; in assay [4] it was -27.9%; in assay [5] it was -1.75%; in assay [6], -13.4%.

For the compound `CC1CC(C)OC2(CCCC2)O1` (stereo unspecified), the growth inhibition was 8.45% in assay [1]; -8.05% in assay [2]; 2.2% in assay [3]; -12.8% in assay [4]; 4.05% in assay [5]; -5.3% in assay [6].

Regarding `COC(c1ccc(C(C)(C)C)cc1)(c1ccc(C(C)(C)C)cc1)c1cc(C(O)(c2cc(C(OC)(c3ccc(C(C)(C)C)cc3)c3ccc(C(C)(C)C)cc3)c(C)cc2C)c2cc(C(OC)(c3ccc(C(C)(C)C)cc3)c3ccc(C(C)(C)C)cc3)c(C)cc2C)c(C)cc1C`, the growth inhibition in assay [1] was -26.8%; in assay [2], -12.7%; in assay [3], -12.8%; in assay [4] it was 13.8%; in assay [5], -17.8%; in assay [6], -9.05%.

Regarding `CNCCC1CCCCCC1`, the growth inhibition was 1.8% in assay [1]; 5.45% in assay [2]; -1.15% in assay [3]; -13.5% in assay [4]; 10.9% in assay [5]; -2.8% in assay [6].

Regarding `[N-]=[N+]=Nc1ccccc1-c1ccc([N+](=O)[O-])cc1`, the growth inhibition in assay [1] is -12.9%; in assay [2] it was -11.5%; in assay [3], 11.1%; in assay [4] it was -32.2%; in assay [5], 1.2%; in assay [6] it was 29.6%.

Consider `O=C(N=c1nc(NC(=O)c2ccccc2)ss1)c1ccccc1`, for which the growth inhibition in assay [1] was -0.25%; in assay [2], 7.7%; in assay [3], -2.8%; in assay [4], -42.2%; in assay [5] it was -17.1%; in assay [6], 13.2%.

`O=C(c1ccccc1)C(O)(Cc1ccccc1)c1ccccc1` (stereo unspecified): the growth inhibition in assay [1] was 1.9%; in assay [2], 17.2%; in assay [3], 20.8%; in assay [4], 22.8%; in assay [5], 14.4%; in assay [6], 12%.

For the compound `CCCC(NC(=O)OCc1ccccc1)C(=O)NC(Cc1ccc(O)cc1)C(=O)O` (stereo unspecified) (Cbz-[Nva]-Tyr-OH; configuration not given here), the growth inhibition is -3.5% in assay [1]; -0.35% in assay [2]; -4.2% in assay [3]; 7% in assay [4]; -16.4% in assay [5]; 10% in assay [6].

As for `CCCCCCC/C=C\C=O`, the growth inhibition in assay [1] is 7.2%; in assay [2] it was 16.9%; in assay [3] it was 7.95%; in assay [4], -1.25%; in assay [5], 1%; in assay [6], 3.7%.

Consider `O=C1CNC(=O)N1Nc1ccccc1`, for which the growth inhibition in assay [1] was -9.35%; in assay [2] it was -2.55%; in assay [3] it was -2.35%; in assay [4], -26.6%; in assay [5] it was 4%; in assay [6] it was -5.3%.

Consider `c1ccc2c(c1)SCCc1nncn1-2`, for which the growth inhibition in assay [1] was -6.6%; in assay [2], 7.3%; in assay [3], -1.4%; in assay [4] it was -24.4%; in assay [5], 8.5%; in assay [6], 4.95%.

On to `CSc1n[n+]2c(s1)SCCC2`, for which the growth inhibition in assay [1] is -19.8%; in assay [2] it was -27.2%; in assay [3], 0.05%; in assay [4], 5.45%; in assay [5] it was -8.7%; in assay [6], 0.05%.

As to `CCCCCCCCCCCCCCCCN(C)C(=S)c1ccc(OC)cc1`, the growth inhibition in assay [1] is 25.4%; in assay [2] it was -3.4%; in assay [3], -1.8%; in assay [4], -3.15%; in assay [5], -1%; in assay [6], -8.4%.

The record behind these values is PubChem BioAssay (NCI).
